# Test results: PubChem BioAssay (EPA / NIEHS)
# Where “and” joins values, the source holds several entries; their conditions need not be identical. Identical values can stand only once. Calls of active or inactive are those of the source. How the source made its calls: active means hit-call score of the fitted dose curve at least 0.9, where 1 is the maximum; inactive means score below 0.9.
# Read-out: Monocyte Chemoattractant Protein-1 (MCP1), CCL2 (gene 6347)
# Experiment: BSK_SAg_MCP1: BioMAP Diversity Plus: SAg Assay for Monocyte Chemoattractant Protein-1 (MCP1) Biomarker Activity (AID 2283090)
# Settings: primary human HUVEC with PBMC; actives raise or lower the signal
# In short: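 Values derive from bidirectional fitting of ELISA-measured MCP1 against DMSO controls. Readings were taken 24 h after dosing human vascular endothelial cells co-cultured with peripheral blood mononuclear cells under superantigen stimulation.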
Compound,AC50,outcome
CCOC(=O)C(C)Oc1ccc(Oc2nc3ccc(Cl)cc3o2)cc1 (centres undefined),20 µM (active),–
Cc1nn(C)c(Oc2ccccc2)c1C=NOCc1ccc(C(=O)OC(C)(C)C)cc1,7.6 µM (active),–
O=C(O)c1ccccc1,–,inactive
CCCCOC(=O)C(C)Oc1ccc(Oc2ccc(C(F)(F)F)cn2)cc1 (centres undefined),–,inactive
CC1(C)C(C=C(Cl)Cl)C1C(=O)OCc1cccc(Oc2ccccc2)c1 (centres undefined),–,inactive
COc1nc(C)nc(NC(=O)NS(=O)(=O)c2ccccc2OCCCl)n1,–,inactive
COC(=O)c1c(Cl)nn(C)c1S(=O)(=O)NC(=O)Nc1nc(OC)cc(OC)n1,–,inactive
CSC(=O)c1cccc2nnsc12,–,inactive
CCOC(=O)[C@H](C)Oc1ccc(Oc2nc3ccc(Cl)cc3o2)cc1,–,inactive
CCCOC(=O)c1ccc(C(=O)OCCC)nc1,–,inactive
CCC(O)=C1C(=O)CC(C(=O)O)CC1=O (centres undefined),–,inactive
C#C[C@]1(O)CC[C@H]2[C@@H]3CCC4=CC(=O)CC[C@@H]4[C@H]3CC[C@@]21CC,–,inactive
CCCCOC(=O)[C@@H](C)Oc1ccc(Oc2ccc(C(F)(F)F)cn2)cc1,–,inactive
CCCN(CCC)c1c([N+](=O)[O-])cc(C(F)(F)F)c(N)c1[N+](=O)[O-],31 µM (active),–
CCNc1nc(N)nc(Cl)n1,–,inactive
CC(C)CCCCCCc1ccc(O)cc1,6.52 µM (active),–
COC(=O)c1ccccc1S(=O)(=O)NC(=O)Nc1nc(OC(F)F)cc(OC(F)F)n1,–,inactive
CCCCC(CC)COC(=O)c1ccccc1C(=O)O (centres undefined),–,inactive
N#CSCSc1nc2ccccc2s1,7.7 µM (active) and 10.5 µM (active),–
